The results in this text go back to paper PMC7862700, “An all-to-all approach to the identification of sequence-specific readers for epigenetic DNA modifications on cytosine”.

Holding throughout (assay): DAPPL (digital affinity profiling via proximity ligation, sequencing); 10 mM Tris-HCl pH 7.5, 50 mM NaCl, 1 mM DTT, 4% glycerol, room temperature, 30 min; GST-TFs on glutathione beads, 16-mer random dsDNA library, 0.1% formaldehyde crosslink after washing; high values mean tight binding
Test [1] deals with T1, FEV (Homo sapiens, UniProt Q99581 1-238).
T1 sequence: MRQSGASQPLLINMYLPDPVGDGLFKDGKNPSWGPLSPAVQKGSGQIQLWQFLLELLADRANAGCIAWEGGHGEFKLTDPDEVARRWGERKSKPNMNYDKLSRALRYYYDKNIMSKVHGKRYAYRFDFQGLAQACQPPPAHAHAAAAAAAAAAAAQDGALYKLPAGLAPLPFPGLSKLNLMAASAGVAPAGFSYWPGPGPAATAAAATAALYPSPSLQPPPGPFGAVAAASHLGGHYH
To be noted: protein: recombinant; tags: N-terminal GST; dsDNA, one strand shown. The procedure, abridged:
(§1)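 A tag-only sample was pooled with DNA-barcoded human transcription factors that had been expressed in yeast as GST fusions and captured on glutathione beads. The pools were incubated for 30 min at room temperature with 200 nmole of a random double-stranded 16-mer DNA library in Tris/NaCl/DTT/glycerol buffer, then washed, crosslinked with 0.1% formaldehyde, proximity-ligated (BsaI/T4 ligase, 1 h, 37 °C), PCR-amplified and sequenced on an Illumina NextSeq500. Binding signal is each hexamer's read frequency for a factor divided by its frequency for the tag-only sample.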

Test [2] addresses ETV5 (Homo sapiens, UniProt P41161 1-510). To be noted: protein: recombinant; tags: N-terminal GST; dsDNA, one strand shown. The procedure, abridged: as §1
Test [3] deals with HSF1 (Homo sapiens, UniProt Q00613 1-529). To be noted: protein: recombinant; tags: N-terminal GST; chain copies: 3; dsDNA, one strand shown. The procedure, abridged: as §1
Chain of HSF1 (Q00613 whole entry): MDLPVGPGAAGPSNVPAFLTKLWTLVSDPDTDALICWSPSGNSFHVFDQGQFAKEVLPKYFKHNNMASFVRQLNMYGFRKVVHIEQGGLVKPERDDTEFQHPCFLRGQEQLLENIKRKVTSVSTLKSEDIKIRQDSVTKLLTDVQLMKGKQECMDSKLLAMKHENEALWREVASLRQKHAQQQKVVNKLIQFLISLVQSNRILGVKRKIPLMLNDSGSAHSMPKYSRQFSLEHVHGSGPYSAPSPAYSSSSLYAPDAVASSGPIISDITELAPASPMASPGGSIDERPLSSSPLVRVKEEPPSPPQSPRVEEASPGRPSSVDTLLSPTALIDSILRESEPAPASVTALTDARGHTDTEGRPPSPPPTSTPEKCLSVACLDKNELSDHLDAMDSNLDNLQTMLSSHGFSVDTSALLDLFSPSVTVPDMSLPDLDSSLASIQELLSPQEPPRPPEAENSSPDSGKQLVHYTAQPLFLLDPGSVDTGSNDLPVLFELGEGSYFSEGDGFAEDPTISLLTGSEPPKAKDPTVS
Test [4] concerns the target T2, SPIC (Homo sapiens, UniProt Q8N5J4 1-248).
T2 sequence: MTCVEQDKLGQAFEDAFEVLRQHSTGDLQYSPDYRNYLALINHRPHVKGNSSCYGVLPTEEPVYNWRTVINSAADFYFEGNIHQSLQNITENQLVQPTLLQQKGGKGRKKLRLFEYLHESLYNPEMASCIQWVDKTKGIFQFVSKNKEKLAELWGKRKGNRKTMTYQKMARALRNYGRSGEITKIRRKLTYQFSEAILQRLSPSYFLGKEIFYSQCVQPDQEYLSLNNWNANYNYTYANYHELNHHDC
To be noted: protein: recombinant; tags: N-terminal GST; dsDNA, one strand shown. The procedure, abridged: as §1

The target in test [5] is ELF4 (Homo sapiens, UniProt Q99607 1-663). To be noted: protein: recombinant; tags: N-terminal GST; dsDNA, one strand shown. The procedure, abridged:
as §1

Test [6] addresses T3, ELK4 (Homo sapiens, UniProt P28324-2 1-405).
T3 sequence: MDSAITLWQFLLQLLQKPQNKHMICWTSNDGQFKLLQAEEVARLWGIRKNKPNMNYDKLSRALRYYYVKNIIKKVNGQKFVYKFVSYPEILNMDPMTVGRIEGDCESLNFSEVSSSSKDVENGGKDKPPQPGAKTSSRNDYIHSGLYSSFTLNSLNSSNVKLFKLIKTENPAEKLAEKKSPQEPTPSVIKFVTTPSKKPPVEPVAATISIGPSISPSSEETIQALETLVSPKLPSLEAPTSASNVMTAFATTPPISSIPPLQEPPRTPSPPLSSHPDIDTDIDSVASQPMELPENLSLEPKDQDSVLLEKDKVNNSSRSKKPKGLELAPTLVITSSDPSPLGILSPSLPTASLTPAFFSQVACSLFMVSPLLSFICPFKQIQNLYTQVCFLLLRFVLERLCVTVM
The note with it: protein: recombinant; tags: N-terminal GST; dsDNA, one strand shown. The procedure, abridged: as §1

For test [7], the target named is T4, ETV2 (Homo sapiens, UniProt O00321 1-342).
T4 sequence: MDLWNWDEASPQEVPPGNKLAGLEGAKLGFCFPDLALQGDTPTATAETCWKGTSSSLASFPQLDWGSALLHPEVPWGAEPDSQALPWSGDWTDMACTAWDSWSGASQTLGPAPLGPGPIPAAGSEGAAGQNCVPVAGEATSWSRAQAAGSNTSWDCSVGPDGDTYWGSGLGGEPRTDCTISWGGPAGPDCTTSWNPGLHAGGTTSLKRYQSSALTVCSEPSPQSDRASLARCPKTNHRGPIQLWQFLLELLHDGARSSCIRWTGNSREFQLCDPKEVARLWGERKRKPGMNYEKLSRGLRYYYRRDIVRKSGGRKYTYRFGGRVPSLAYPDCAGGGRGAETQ
To be noted: protein: recombinant; tags: N-terminal GST; dsDNA, one strand shown. The procedure, abridged: as §1

Test [8] addresses T5, ELF3 (Homo sapiens, UniProt P78545 1-371).
T5 sequence: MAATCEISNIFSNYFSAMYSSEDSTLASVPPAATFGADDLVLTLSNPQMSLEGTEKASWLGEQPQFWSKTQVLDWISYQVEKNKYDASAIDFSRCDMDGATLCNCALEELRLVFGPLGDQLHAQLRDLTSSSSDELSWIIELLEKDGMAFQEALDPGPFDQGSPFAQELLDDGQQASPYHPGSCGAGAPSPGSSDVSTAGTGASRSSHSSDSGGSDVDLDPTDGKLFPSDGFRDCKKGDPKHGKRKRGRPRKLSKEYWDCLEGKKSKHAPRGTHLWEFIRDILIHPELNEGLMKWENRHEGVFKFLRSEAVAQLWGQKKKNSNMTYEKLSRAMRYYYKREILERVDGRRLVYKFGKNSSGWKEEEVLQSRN
To be noted: protein: recombinant; tags: N-terminal GST; dsDNA, one strand shown. The procedure, abridged: as §1

For test [9], the target named is CRX (Homo sapiens, UniProt O43186 1-299). The note with it: protein: recombinant; tags: N-terminal GST; dsDNA, one strand shown. The procedure, abridged: as §1
Chain of CRX (O43186 whole entry): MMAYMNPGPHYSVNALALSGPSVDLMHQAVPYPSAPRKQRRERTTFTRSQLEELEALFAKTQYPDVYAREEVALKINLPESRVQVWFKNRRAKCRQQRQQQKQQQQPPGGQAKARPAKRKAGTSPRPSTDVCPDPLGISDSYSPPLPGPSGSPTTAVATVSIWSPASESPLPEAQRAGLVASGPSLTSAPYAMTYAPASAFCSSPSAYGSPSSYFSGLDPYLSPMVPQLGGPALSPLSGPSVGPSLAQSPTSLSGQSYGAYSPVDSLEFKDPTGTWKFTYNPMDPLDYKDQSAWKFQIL
Test [10] addresses ETV1 (Homo sapiens, UniProt P50549 1-477). The note with it: protein: recombinant; tags: N-terminal GST; dsDNA, one strand shown. The procedure, abridged:
as §1

Test [11] has as its target T6, ERF (Homo sapiens, UniProt P50548 1-548).
T6 sequence: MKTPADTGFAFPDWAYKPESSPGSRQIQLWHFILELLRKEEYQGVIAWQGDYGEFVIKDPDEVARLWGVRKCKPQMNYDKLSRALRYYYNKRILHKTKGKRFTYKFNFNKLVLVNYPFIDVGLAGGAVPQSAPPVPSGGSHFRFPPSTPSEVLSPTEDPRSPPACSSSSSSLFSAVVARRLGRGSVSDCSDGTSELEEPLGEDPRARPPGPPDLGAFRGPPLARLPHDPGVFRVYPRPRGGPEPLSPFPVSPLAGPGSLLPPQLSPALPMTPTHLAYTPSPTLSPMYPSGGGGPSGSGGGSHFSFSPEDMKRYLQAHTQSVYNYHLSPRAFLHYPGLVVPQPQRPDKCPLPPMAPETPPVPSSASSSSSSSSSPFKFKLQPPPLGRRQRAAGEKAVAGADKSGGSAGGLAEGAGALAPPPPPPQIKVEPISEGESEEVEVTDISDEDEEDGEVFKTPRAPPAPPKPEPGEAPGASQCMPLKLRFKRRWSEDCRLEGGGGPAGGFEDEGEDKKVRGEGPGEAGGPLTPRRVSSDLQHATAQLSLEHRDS
The note with it: protein: recombinant; tags: N-terminal GST; dsDNA, one strand shown. The procedure, abridged:
as §1

Test [12] addresses T7, ETV3L (Homo sapiens, UniProt Q6ZN32 1-361).
T7 sequence: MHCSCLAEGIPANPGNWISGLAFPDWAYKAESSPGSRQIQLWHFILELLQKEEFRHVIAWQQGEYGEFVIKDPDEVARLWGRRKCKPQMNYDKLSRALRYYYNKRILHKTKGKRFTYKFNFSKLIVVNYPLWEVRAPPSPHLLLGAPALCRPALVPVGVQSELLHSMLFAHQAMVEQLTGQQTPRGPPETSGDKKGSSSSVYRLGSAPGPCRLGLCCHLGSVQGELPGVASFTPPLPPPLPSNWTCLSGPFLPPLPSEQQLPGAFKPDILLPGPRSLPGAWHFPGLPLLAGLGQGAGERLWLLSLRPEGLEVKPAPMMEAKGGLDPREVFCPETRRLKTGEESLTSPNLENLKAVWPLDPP
The note with it: protein: recombinant; tags: N-terminal GST; dsDNA, one strand shown. The procedure, abridged:
as §1

Test [13] has as its target T8, ETS2 (Homo sapiens, UniProt P15036 1-469).
T8 sequence: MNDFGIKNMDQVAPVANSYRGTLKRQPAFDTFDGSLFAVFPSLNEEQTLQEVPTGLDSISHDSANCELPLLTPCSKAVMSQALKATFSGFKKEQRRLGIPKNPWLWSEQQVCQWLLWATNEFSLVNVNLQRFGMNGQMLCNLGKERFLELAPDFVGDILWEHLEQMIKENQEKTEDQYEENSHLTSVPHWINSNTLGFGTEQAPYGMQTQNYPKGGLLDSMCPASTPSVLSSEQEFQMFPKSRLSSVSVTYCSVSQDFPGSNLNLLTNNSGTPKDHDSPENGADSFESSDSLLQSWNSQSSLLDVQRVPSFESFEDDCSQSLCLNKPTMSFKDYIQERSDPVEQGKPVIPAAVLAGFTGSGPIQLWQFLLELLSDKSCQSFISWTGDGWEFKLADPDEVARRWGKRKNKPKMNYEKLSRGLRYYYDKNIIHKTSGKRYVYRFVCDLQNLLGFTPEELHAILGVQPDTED
To be noted: protein: recombinant; tags: N-terminal GST; dsDNA, one strand shown. The procedure, abridged:
as §1

Test [14] deals with T9, SPDEF (Homo sapiens, UniProt O95238 1-335).
T9 sequence: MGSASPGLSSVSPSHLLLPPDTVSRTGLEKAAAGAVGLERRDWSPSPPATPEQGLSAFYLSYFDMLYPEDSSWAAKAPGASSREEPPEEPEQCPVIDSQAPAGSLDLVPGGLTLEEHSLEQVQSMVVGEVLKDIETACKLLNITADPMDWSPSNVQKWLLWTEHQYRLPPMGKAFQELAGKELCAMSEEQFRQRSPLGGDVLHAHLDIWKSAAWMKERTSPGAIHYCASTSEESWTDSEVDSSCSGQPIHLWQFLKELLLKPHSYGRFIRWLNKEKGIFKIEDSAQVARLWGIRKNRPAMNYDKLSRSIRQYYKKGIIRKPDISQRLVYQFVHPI
The note with it: protein: recombinant; tags: N-terminal GST; dsDNA, one strand shown. The procedure, abridged: as §1

The target in test [15] is T10, ETV7 (Homo sapiens, UniProt Q9Y603 1-341).
T10 sequence: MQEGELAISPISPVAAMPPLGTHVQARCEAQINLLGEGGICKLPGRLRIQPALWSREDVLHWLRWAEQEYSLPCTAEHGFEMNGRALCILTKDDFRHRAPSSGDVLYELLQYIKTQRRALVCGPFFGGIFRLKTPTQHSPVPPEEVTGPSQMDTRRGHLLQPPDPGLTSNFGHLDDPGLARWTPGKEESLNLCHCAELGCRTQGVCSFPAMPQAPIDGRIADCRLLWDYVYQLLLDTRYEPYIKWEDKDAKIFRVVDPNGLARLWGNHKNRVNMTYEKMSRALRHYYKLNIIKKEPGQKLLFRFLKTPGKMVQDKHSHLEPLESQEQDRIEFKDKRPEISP
To be noted: protein: recombinant; tags: N-terminal GST; dsDNA, one strand shown. The procedure, abridged:
as §1

For test [16], the target named is T11, ELF5 (Homo sapiens, UniProt Q9UKW6-2 1-255).
T11 sequence: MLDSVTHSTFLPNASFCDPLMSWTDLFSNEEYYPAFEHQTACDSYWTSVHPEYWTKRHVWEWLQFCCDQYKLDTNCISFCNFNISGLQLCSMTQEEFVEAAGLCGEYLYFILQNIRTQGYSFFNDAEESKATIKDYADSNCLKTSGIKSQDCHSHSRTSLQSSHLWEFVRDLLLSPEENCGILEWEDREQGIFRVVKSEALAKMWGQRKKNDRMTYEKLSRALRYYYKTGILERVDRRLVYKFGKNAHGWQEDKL
The note with it: protein: recombinant; tags: N-terminal GST; dsDNA, one strand shown. The procedure, abridged:
as §1

The target of test [17] is T12, ETV3 (Homo sapiens, UniProt P41162-2 1-143).
T12 sequence: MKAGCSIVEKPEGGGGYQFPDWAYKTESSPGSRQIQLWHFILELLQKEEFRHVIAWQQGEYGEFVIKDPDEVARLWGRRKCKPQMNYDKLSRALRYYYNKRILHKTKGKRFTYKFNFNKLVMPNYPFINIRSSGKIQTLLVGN
The note with it: protein: recombinant; tags: N-terminal GST; dsDNA, one strand shown. The procedure, abridged:
as §1

Test [18] addresses ETV6 (Homo sapiens, UniProt P41212 1-452). To be noted: protein: recombinant; tags: N-terminal GST; dsDNA, one strand shown. The procedure, abridged: as §1

Chain of ETV6 (P41212 whole entry): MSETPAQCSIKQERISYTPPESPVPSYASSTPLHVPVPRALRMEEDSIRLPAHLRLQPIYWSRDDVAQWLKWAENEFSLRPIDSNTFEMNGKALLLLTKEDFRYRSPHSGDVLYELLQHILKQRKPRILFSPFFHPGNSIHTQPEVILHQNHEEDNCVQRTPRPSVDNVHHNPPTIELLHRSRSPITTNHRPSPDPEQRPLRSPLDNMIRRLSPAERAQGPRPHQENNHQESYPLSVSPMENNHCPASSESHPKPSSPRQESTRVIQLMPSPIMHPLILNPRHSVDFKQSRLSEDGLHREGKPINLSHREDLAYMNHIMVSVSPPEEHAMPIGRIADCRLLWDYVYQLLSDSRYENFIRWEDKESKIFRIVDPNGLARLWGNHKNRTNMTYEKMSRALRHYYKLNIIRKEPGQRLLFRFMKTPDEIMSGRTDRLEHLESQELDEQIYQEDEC
Chain of ETV5 (P41161 whole entry): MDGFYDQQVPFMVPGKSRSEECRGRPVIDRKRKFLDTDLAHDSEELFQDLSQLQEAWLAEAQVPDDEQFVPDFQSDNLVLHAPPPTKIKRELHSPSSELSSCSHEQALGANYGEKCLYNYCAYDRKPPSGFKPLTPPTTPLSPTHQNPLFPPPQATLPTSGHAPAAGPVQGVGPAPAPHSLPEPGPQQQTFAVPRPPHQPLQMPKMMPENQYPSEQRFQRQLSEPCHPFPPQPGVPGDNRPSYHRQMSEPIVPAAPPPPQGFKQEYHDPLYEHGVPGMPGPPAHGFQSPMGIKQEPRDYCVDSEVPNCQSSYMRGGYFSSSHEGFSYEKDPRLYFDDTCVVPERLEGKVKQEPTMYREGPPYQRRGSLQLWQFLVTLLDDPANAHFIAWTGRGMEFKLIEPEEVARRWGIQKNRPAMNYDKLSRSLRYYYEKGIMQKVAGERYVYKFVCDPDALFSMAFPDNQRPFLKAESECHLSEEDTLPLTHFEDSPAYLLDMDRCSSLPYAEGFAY
Chain of ELF4 (Q99607 whole entry): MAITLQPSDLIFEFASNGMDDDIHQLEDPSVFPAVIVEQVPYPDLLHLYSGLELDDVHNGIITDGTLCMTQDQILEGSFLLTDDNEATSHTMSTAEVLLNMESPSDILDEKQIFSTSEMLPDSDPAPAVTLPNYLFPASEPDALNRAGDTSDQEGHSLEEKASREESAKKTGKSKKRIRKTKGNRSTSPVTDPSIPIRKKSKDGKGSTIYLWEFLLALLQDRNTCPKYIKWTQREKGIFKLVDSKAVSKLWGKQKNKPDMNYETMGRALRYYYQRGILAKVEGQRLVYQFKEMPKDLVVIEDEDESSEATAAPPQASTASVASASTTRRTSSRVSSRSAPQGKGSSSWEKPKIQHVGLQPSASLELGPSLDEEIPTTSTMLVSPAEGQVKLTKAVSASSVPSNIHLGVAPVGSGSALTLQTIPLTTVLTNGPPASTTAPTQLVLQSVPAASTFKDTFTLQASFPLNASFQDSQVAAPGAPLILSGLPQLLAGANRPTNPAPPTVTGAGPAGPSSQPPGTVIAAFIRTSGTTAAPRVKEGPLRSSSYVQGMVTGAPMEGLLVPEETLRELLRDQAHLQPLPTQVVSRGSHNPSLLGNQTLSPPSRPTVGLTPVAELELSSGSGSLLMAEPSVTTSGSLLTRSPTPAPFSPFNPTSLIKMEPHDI
Chain of ETV1 (P50549 whole entry): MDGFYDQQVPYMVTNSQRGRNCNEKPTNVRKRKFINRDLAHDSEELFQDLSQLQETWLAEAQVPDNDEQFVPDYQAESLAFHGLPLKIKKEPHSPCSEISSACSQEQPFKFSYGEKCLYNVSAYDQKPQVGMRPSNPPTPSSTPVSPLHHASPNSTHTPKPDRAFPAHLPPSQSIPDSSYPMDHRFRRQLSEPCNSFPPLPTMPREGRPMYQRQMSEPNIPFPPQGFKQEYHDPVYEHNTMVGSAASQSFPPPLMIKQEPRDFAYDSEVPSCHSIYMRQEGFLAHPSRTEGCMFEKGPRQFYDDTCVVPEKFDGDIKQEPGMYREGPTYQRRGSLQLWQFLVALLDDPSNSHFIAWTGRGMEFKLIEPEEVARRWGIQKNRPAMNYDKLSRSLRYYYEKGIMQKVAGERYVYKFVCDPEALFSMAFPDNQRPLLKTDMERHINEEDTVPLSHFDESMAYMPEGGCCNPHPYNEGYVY

As to CGTTTC, the binding signal in test [1] was 1.98 fold enrichment (6-mer frequency, TF over GST control); in [2], 1.72 fold enrichment (6-mer frequency, TF over GST control); in test [3] it was 1.24 fold enrichment (6-mer frequency, TF over GST control); in test [4], 1.77 fold enrichment (6-mer frequency, TF over GST control); in test [5], 1.8 fold enrichment (6-mer frequency, TF over GST control); in test [6], 1.65 fold enrichment (6-mer frequency, TF over GST control). Also, the binding signal in test [7] is 1.41 fold enrichment (6-mer frequency, TF over GST control); in [8] it was 1.72 fold enrichment (6-mer frequency, TF over GST control); in test [9], 1.06 fold enrichment (6-mer frequency, TF over GST control); in test [10], 1.61 fold enrichment (6-mer frequency, TF over GST control); in test [11], 1.74 fold enrichment (6-mer frequency, TF over GST control); in test [12], 1.64 fold enrichment (6-mer frequency, TF over GST control). The binding signal in test [13] is 1.74 fold enrichment (6-mer frequency, TF over GST control); in [14], 1.75 fold enrichment (6-mer frequency, TF over GST control); in [15], 1.98 fold enrichment (6-mer frequency, TF over GST control); in [16] it was 2.04 fold enrichment (6-mer frequency, TF over GST control); in test [17], 1.83 fold enrichment (6-mer frequency, TF over GST control); in test [18], 1.95 fold enrichment (6-mer frequency, TF over GST control).
